Laboratory results reported in PMC5700166.

How the values were obtained:
Assay in all cases: protein-binding microarray (PBM); PBM: ~300 nM protein, 6 mM HEPES pH 7.8, 80 mM KCl, 0.5 mM EDTA, 0.5 mM EGTA, 6% glycerol, 35 ng/ul poly-dIdC, 1% milk, 1 h, room temperature; Ap Aiptasia and Nv Nematostella (sea anemones) / Co Capsaspora / Aq Amphimedon (sponge) / Dm Drosophila / Hu human; RHD is the Rel homology domain; high values mean tight binding
Settings in all cases: dsDNA, one strand shown
GST-Ap-NF-kB RHD = molecular target: T1, GST-Ap-NF-kB RHD (Exaiptasia pallida (Aiptasia), UniProt A0A913YAJ5 2-422)
T1 sequence: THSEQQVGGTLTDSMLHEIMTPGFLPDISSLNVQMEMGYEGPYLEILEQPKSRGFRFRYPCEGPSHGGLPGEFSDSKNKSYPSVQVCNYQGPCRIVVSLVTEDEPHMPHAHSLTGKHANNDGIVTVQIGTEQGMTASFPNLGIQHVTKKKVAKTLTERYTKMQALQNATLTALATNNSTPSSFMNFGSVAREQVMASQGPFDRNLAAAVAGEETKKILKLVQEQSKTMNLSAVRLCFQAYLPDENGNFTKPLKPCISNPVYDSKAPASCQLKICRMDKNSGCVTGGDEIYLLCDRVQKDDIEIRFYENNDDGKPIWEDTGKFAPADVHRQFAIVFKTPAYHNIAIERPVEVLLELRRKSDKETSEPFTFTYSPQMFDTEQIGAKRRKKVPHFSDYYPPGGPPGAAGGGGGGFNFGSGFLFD

[1] = molecular target: T2, GST-Nv-NF-kB (Cys allele) (Nematostella vectensis, UniProt E5G601 2-411)
T2 sequence: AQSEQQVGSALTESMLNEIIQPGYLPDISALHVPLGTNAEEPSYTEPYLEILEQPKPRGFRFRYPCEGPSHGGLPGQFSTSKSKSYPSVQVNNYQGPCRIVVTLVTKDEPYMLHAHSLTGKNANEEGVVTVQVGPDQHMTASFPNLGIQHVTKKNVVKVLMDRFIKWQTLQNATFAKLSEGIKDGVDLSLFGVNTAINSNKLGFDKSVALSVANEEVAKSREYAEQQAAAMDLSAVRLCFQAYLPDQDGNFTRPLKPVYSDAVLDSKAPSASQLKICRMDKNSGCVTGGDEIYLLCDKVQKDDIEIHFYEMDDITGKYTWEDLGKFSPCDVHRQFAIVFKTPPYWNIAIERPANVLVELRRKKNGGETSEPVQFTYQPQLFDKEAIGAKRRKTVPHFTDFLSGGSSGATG

GST-Co-NF-kB = molecular target: T3, GST-Co-NF-kB (Capsaspora owczarzaki, UniProt F1ARL5 200-546)
T3 sequence: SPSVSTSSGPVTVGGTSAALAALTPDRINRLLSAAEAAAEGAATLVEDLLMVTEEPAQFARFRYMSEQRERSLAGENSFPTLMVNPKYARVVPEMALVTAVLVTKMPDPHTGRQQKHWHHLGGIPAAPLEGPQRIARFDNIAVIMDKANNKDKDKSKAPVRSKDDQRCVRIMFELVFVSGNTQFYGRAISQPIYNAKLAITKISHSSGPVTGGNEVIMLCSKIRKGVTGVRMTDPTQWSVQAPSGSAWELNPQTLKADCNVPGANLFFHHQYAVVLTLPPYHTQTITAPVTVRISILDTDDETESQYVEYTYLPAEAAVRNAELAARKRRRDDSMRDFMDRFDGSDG

GST-Dm-Relish = molecular target: T4, GST-Dm-Relish (Drosophila melanogaster, UniProt Q94527 99-473)
T4 sequence: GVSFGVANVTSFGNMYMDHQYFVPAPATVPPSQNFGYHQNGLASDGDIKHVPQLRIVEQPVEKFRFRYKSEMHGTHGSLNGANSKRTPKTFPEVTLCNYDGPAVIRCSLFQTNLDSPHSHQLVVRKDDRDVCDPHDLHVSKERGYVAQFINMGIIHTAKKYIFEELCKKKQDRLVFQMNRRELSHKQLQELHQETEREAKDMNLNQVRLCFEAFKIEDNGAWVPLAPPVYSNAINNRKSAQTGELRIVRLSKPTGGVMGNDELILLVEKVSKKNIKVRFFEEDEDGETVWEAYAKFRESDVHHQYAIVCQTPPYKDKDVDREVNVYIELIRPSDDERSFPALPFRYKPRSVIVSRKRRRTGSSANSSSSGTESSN

GST-Aq-NF-kB = molecular target: T5, GST-Aq-NF-kB (Amphimedon queenslandica, UniProt A9Y5G7 2-389)
T5 sequence: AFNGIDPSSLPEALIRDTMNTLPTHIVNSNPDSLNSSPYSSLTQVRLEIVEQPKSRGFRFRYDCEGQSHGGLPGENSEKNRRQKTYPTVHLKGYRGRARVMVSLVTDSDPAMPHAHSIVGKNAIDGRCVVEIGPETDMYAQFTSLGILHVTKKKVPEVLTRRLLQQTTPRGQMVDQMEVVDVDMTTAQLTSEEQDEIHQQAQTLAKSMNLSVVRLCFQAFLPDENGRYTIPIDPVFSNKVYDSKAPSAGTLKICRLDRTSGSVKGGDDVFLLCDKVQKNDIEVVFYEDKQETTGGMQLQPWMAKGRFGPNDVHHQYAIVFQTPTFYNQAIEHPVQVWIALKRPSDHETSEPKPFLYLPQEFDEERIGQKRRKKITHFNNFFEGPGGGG

Sequence | binding signal (GST-Ap-NF-kB RHD) [z-score] | binding signal [1] [z-score] | binding signal (GST-Co-NF-kB) [z-score] | binding signal (GST-Dm-Relish) [z-score] | binding signal (GST-Aq-NF-kB) [z-score]
CCGATTAACATCAGGGCCCCCCCTGATGTTAATCGGGTCTTGATTCGCTTGACGCTGCTG | 6.57 | 4.21 | 2.89 | 6.49 | 7.6
CCGATTAACATCAGGTAATCACCTGATGTTAATCGGGTCTTGATTCGCTTGACGCTGCTG | 1.18 | 2.2 |  | 5.6 | 4.04
CCGATTAACATCAGGGAGTTCCATGATGTTAATCGGGTCTTGATTCGCTTGACGCTGCTG | 2.73 | 3.31 |  | 4.43 | 4.38
CCGATTAACATCAGGGGTTCCACTGATGTTAATCGGGTCTTGATTCGCTTGACGCTGCTG | 2.77 | 2.46 |  | 5.79 | 3.97
CCGATTAACATCACGGTACTTCCTGATGTTAATCGGGTCTTGATTCGCTTGACGCTGCTG | 2.38 | 2.66 |  | 7.59 | 2.93
CCGATTAACATCACGGGACATACTGATGTTAATCGGGTCTTGATTCGCTTGACGCTGCTG | 1.83 | 1.3 |  | 1.8 | 2.17
CCGATTAACATCAAGGGGGTCCCTGATGTTAATCGGGTCTTGATTCGCTTGACGCTGCTG | 5.89 | 3.29 |  | 7.16 | 4.47
CCGATTAACATCATGAAGACCCCTGATGTTAATCGGGTCTTGATTCGCTTGACGCTGCTG | 2.6 | 1.18 |  | 1.35 | 2.25
CCGATTAACATCAGGGCTTTACCTGATGTTAATCGGGTCTTGATTCGCTTGACGCTGCTG | 1.07 | 2.29 |  | 5.69 | 3.97
CCGATTAACATCAGAGAAGTCCCTGATGTTAATCGGGTCTTGATTCGCTTGACGCTGCTG | 5.7 | 6.22 |  | 4.44 | 5.93
CCGATTAACATCACGGTATTTCCTGATGTTAATCGGGTCTTGATTCGCTTGACGCTGCTG | 1.56 | 1.37 |  | 3.77 | 4.59
CCGATTAACATCAGGAACGCCCCTGATGTTAATCGGGTCTTGATTCGCTTGACGCTGCTG | 3.09 | 3.22 |  | 2.09 | 5.42
CCGATTAACATCAGGAAAACACCTGATGTTAATCGGGTCTTGATTCGCTTGACGCTGCTG | 2.56 | 3.6 |  | 3.1 | 5.13
CCGATTAACATCAGGGCATACCCTGATGTTAATCGGGTCTTGATTCGCTTGACGCTGCTG | 2.36 | 3.25 |  | 3.77 | 5.87
CCGATTAACATCAGGACAATCCCTGATGTTAATCGGGTCTTGATTCGCTTGACGCTGCTG | 2.22 | 2.68 |  | 2.5 | 5.09
CCGATTAACATCAGGACAGTCCCTGATGTTAATCGGGTCTTGATTCGCTTGACGCTGCTG | 4.92 | 5.23 |  | 3.04 | 7.13

Sequence | binding signal (GST-Ap-NF-kB RHD) [z-score] | binding signal [1] [z-score] | binding signal (GST-Co-NF-kB) [z-score] | binding signal (GST-Dm-Relish) [z-score] | binding signal (GST-Aq-NF-kB) [z-score]
CCGATTAACATCAGGTAATTCCATGATGTTAATCGGGTCTTGATTCGCTTGACGCTGCTG | 1.26 | 1.89 |  | 4.41 | 3.06
CCGATTAACATCAAGGTAATTCCTGATGTTAATCGGGTCTTGATTCGCTTGACGCTGCTG | 1.69 | 2.09 |  | 4.8 | 3.37
CCGATTAACATCAGGGTTTTCCATGATGTTAATCGGGTCTTGATTCGCTTGACGCTGCTG | 2.55 | 2.18 |  | 5.27 | 4.33
CCGATTAACATCAGGGATCTACCTGATGTTAATCGGGTCTTGATTCGCTTGACGCTGCTG | 3.06 | 2.58 |  | 7.65 | 4.74
CCGATTAACATCAGGGACTTACCTGATGTTAATCGGGTCTTGATTCGCTTGACGCTGCTG | 5.1 | 7 |  | 7.96 | 8.29
CCGATTAACATCAGGAAAATACCTGATGTTAATCGGGTCTTGATTCGCTTGACGCTGCTG | 1.22 | 2.3 |  | 4.66 | 4.29
CCGATTAACATCAAAATTCCACCTGATGTTAATCGGGTCTTGATTCGCTTGACGCTGCTG | 1.5 | 2.45 |  | 1.96 | 2.25
CCGATTAACATCAGAAAAAACCCTGATGTTAATCGGGTCTTGATTCGCTTGACGCTGCTG | 3.95 | 4.93 |  | 6.15 | 6.47
CCGATTAACATCAGGAGAATCCCTGATGTTAATCGGGTCTTGATTCGCTTGACGCTGCTG | 2.6 | 3.24 |  | 4.39 | 5.52
CCGATTAACATCAGGACTATCCCTGATGTTAATCGGGTCTTGATTCGCTTGACGCTGCTG | 1.82 | 2.61 |  | 1.48 | 5.97
CCGATTAACATCAGAAAATGCCCTGATGTTAATCGGGTCTTGATTCGCTTGACGCTGCTG | 1.93 | 2.33 |  | 2.42 | 3.47
CCGATTAACATCAGGGATTCCACTGATGTTAATCGGGTCTTGATTCGCTTGACGCTGCTG | 2.72 | 1.75 |  | 6.88 | 4.11
CCGATTAACATCAGGTACTTCCATGATGTTAATCGGGTCTTGATTCGCTTGACGCTGCTG | 2.51 | 2.6 |  | 5.93 | 2.23
CCGATTAACATCAGGCAAATCCCTGATGTTAATCGGGTCTTGATTCGCTTGACGCTGCTG | 1.95 | 2.27 |  | 1.36 | 4.16
CCGATTAACATCAGGGACCGCCCTGATGTTAATCGGGTCTTGATTCGCTTGACGCTGCTG | 4.16 | 3.55 |  | 1.91 | 6.48
